From PubChem BioAssay
LANA-H2A inh – blocks KSHV LANA binding to histone H2A/H2B | inhibition, % (test concentration not listed) | Q9QR71 | AID 2629 | 0.6% of 320,000 active | cell-free LANA-H2A/H2B peptide, fluorescence polarization; in the data active = inhibition mostly above about 10%, no sharp cut-off; inactive = mostly below about 6.7%
IDE cell activ – boosts human insulin-degrading enzyme activity in HEK cells; P14735; FAbeta-B cleavage, fluorescence polarization; 0% vehicle, 100% cell-free pure enzyme wells; activation, % at 5.96 µM; 0.073% of 340,000 active; AID 493087;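 active = activation above the mean of all tested compounds plus 3 SD, set per screening campaign, cut at about 17% in these data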
Target sequence (P14735 whole entry, looked up): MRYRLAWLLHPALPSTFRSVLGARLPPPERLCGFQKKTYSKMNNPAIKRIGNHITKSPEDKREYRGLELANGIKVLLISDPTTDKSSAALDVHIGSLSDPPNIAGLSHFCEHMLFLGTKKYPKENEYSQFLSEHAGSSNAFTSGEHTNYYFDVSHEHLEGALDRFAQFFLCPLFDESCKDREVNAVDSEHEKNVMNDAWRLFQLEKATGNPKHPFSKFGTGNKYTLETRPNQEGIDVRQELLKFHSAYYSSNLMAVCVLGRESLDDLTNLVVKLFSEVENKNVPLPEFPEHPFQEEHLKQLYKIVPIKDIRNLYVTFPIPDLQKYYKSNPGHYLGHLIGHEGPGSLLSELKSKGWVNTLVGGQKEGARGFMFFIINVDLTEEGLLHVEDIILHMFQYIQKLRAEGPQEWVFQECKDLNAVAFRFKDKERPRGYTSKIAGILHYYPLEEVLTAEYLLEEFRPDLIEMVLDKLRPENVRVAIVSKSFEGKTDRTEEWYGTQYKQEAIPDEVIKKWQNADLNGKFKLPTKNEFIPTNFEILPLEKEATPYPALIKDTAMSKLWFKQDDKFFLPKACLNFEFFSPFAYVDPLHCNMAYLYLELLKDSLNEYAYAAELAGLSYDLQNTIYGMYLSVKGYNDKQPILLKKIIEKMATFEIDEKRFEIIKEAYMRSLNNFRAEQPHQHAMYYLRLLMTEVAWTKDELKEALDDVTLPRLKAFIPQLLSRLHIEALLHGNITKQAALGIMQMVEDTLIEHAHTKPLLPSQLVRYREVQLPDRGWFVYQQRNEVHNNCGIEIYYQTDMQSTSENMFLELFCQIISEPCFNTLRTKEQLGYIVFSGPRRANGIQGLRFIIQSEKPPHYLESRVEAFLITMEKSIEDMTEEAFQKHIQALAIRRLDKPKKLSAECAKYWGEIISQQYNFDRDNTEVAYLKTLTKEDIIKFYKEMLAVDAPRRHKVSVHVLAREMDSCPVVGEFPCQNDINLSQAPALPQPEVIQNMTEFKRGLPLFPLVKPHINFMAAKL
IDE cell inh – inhibitors of human insulin-degrading enzyme in cells; HEK cells, FAbetaB cleavage, fluorescence polarization; P14735; inhibition, % at 5.59 µM; AID 434962; 0.41% of 320,000 active;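 active = percent inhibition above the average of all tested compounds plus 3 SD, set per screening campaign, cut at about 16% in these data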;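 also: IDE supplied by intact live HEK cells; FP after avidin binding of uncleaved biotin substrate so inhibition keeps polarization high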
HDAC3 inhib – inhibitors of human histone deacetylase 3; 0.15% of 320,000 active; O15379; AID 2718; inhibition, % at 8.3 µM; recombinant HDAC3, fluorogenic peptide/trypsin coupled, fluorescence; in the data active = inhibition above about 26%, passing the limit was not always enough; inconclusive = no clear call, values can overlap the other calls
Large screens that a line does not name were inactive; ! = a repeat was not active. In the library only some 1.1% were active in any assay of this set; here they are far more common.

CCN1CCN(c2cc(C)c3cc(NC(=S)N4CCOCC4)ccc3n2)CC1	none
Cc1cc(C)nc(N/N=C/c2cc(C)n(CC(F)(F)F)c2C)n1	none
COc1ccc(S(=O)(=O)N2CCC(C(=O)NCCC(=O)NCc3ccncc3)CC2)cc1	none
N#Cc1cc2c([nH]c1=S)CCCC2	none
Cc1cccc(OCCSc2nc3ccccc3n2CCC(=O)O)c1	none
COC(=O)C1=C(C)NC2=C(C(=O)CCC2)C1c1ccc(-c2ccsc2C(=O)OC)o1 (stereo not drawn)	HDAC3 inhib 32.5
Cc1onc(-c2ccccc2)c1C(=O)N1CCN(c2ccccc2F)CC1	none
CC1=C(C(=O)OC2CCCCCC2)C(c2ccc(C)o2)C2=C(CCCC2=O)N1 (stereo not drawn)	none
CC[C@]12c3[nH]c4cc(-c5ccco5)ccc4c3CCN1C(=O)[C@@H](CC(=O)NC/C=C(\C)CCC=C(C)C)C[C@@H]2C(=O)N1CCN(C(=O)c2ccco2)CC1	none (no result: LANA-H2A inh, IDE cell inh, HDAC3 inhib)
COc1ccc(/C=N/NC(=O)c2cc(=O)[nH]c3ccccc23)cc1OC	none
O=C(Nc1ccccc1)c1ccc(F)c(S(=O)(=O)N2CCOCC2)c1	none
CCC(C)NCCOCCOc1ccc(Cl)c(C)c1C (stereo not drawn)	none
COc1ccc(C2CC(=O)N3CN(c4ccccc4F)CSC3=C2C#N)cc1OC (stereo not drawn)	none
O=C(CN1CCN(CN2C(=O)NC3(CCCCCC3)C2=O)CC1)Nc1ccc(F)cc1	IDE cell activ 19
CCN(C[C@H]1N[C@@](CC)(C(=O)OC)[C@H]2C(=O)N(Cc3ccccc3)C(=O)[C@@H]12)S(=O)(=O)c1ccc(C)cc1	LANA-H2A inh active
Cc1ccc(OCC(=O)N/N=C\c2ccc(O)c([N+](=O)[O-])c2)c([N+](=O)[O-])c1	LANA-H2A inh 12.8
COc1ccccc1-c1nnc(SCC(=O)c2c(N)n(C3CC3)c(=O)[nH]c2=O)o1	none
O=C(c1n[nH]c2ccccc12)N1CCOCC1	none
COc1cc(/C=C2\COC/C(=C\c3ccc(O)c(OC)c3)C2=O)ccc1O	none
COc1ccc(CCN2CC(C(=O)N(C)Cc3ccccc3OC)CCC2=O)cc1 (stereo not drawn)	LANA-H2A inh 12.3
C=CCC[C@H](Cc1ccc(F)cc1)C(=O)O[C@H](CNC(=O)[C@@H](CC=C)CC(=O)N(CCO)Cc1ccccc1)c1ccccc1	LANA-H2A inh 71, HDAC3 inhib inconclusive
CC[C@]12c3[nH]c4ccccc4c3CCN1C(=O)C(CC(=O)NC/C=C(\C)CCC=C(C)C)C[C@@H]2C(=O)N1CCN(C(=O)c2ccco2)CC1 (stereo partly drawn)	LANA-H2A inh active
CCN(CC)c1ccc(NC(=O)CCc2nnc3ccc(N4CCCC4)nn23)c(C)c1	LANA-H2A inh 28.8
O=C(c1c[nH]c2ccccc12)N1CCOCC1	LANA-H2A inh 39.7
CC(C)C(c1nnnn1Cc1ccc(F)cc1)N1CCC(C(N)=O)CC1 (stereo not drawn)	LANA-H2A inh 38.6
O=C(CSc1nnc(SCc2cccc3ccccc23)s1)c1ccc2c(c1)OCO2	HDAC3 inhib 37.5
CC(C)(C)N1C(=O)[C@H]2[C@@H](c3ccc(Br)cc3)N3C(=O)N(c4cccc(Cl)c4)C(=O)[C@@]3(Cc3ccccc3)[C@H]2C1=O	none
Cc1ccc(/C=N\NC(=O)c2ccc3c(c2)OCO3)o1	none (no result: HDAC3 inhib)
Cc1ccc(NC(=O)c2noc3c2CCCCC3)cc1	LANA-H2A inh 8.5
COc1ccc(-c2nn(-c3ccccc3)cc2/C=N/NS(=O)(=O)c2ccccc2)cc1	LANA-H2A inh 10
CCCN(CC(=O)Nc1ccccc1OC)C(=O)c1cc(-c2ccccc2)nn1-c1ccccc1	LANA-H2A inh 48.7
CCn1c(NC(=O)C(C)C)c2ccccc2nc1=O	LANA-H2A inh 11.3
O=C(Nc1ccc(Oc2c(F)c(F)c(F)c(F)c2F)cc1)OC1CCN2Cc3ccccc3N=C12 (stereo not drawn)	LANA-H2A inh 14.9
CC(C)(C)C(=O)COC(=O)c1ccc2c(c1)C(=O)N(Cc1ccco1)C2=O	none
COc1cc(OC)cc(C(=O)NNC(=O)C(CCC(N)=O)NS(=O)(=O)c2ccc(Cl)cc2)c1 (stereo not drawn)	none (no result: LANA-H2A inh, IDE cell inh, HDAC3 inhib)
CCOc1ccc(N=C2NC(=O)S/C2=C\c2ccc(Cl)cc2)cc1	none
O=C(Nc1ccccn1)c1cccs1	none
COc1ccc(C(=O)n2nc(-c3ccccc3)nc2N)cc1OC	HDAC3 inhib 61.7
CCOC(=O)/C(=C/C=C1\Sc2cc(C)c(C)cc2N1CC)C(C)=O	none (no result: LANA-H2A inh, IDE cell inh, HDAC3 inhib)
O=C1CC(=O)Nc2cc(S(=O)(=O)Nc3ccc(Cl)c(C(F)(F)F)c3)ccc2N1	none
Cn1c(CCN2CCCCC2)nc2cc(NC(=O)NC3CCCCC3)ccc21	none
Cc1ccc(C)c(C(=O)COC(=O)CCCC(=O)Nc2cc(C(F)(F)F)ccc2Cl)c1	LANA-H2A inh 12.1
Cc1cc(=O)n2c(n1)SCOC2	none
O=C(N/N=C/c1ccco1)c1cc(=O)[nH]c2ccccc12	LANA-H2A inh 16.2
O=c1c2c(-c3ccccc3)csc2nc2c3ccccc3c(NCCN3CCOCC3)nn12	IDE cell activ 18.5 (no result: LANA-H2A inh, IDE cell inh, HDAC3 inhib)
CC(C)C[C@H](NC(=O)c1nc[nH]c1C(=O)N1CCc2ccccc2C1)C(=O)OC(C)(C)C	none
Cc1ccc(C(=O)NCC2CCCN2S(=O)(=O)c2cccs2)cc1C (stereo not drawn)	none
C#CCOc1ccc(/C=C2\SC(=S)N(Cc3cccnc3)C2=O)cc1	none
S=c1[nH]nc(-c2ccc(Cl)cc2Cl)n1-c1ccc(Cl)cc1	LANA-H2A inh 45.4
COc1ccc(-n2c(C)ccc2-c2ccccc2)cn1	LANA-H2A inh 78.8
COc1ccc(N(Cc2ccccc2)S(=O)(=O)c2cc(C(=O)O)ccc2Cl)cc1	none
CCOC(=O)C(C)Sc1ncc(-c2ccccc2)cn1 (stereo not drawn)	none
CCOC(=O)c1ccc(NC(=O)CCc2nnc3ccc(N4CCCC4)nn23)cc1	none
O=C(COC(=O)c1cncc(Br)c1)NCc1ccc(Cl)cc1	LANA-H2A inh 166.9
COCCn1c(SCC(=O)NC2CC2)nnc1-c1ccc(Cl)cc1	none
COc1ccc(C(=O)n2nc(-c3ccc(OC)cc3)nc2N)cc1	HDAC3 inhib 58.7
O=C1OC(c2ccccc2)=N/C1=C\C=C\c1ccccc1[N+](=O)[O-]	LANA-H2A inh 12.4
CC1(C)Cc2c(cnn2-c2ccc(F)cc2)C(NC(=O)CCn2cncn2)C1 (stereo not drawn)	none
